What was measured:
Assay in all cases: PBM binding z-score (relative to random genomic background probes); higher = stronger binding; sequences stand for … in GC…GCGATTGACAGCGTAGAATGAAGG
[1] = tested on: FXR:RXRa (NR concentration 270 nM, RXRa partner concentration 90 nM)
Procedure, shortened: (§1)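 Binding z-scores were set against random background probes. The data came from custom Agilent 4×180K protein-binding microarrays carrying double-stranded probes with 34-nt variable regions, incubated 1 h with ligand-free nuclear receptor dimers. Partner-specific antibodies detected binding, and scanned fluorescence was regression-normalized.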

[2] = tested on: LXRa:RXRa (NR concentration 270 nM, RXRa partner concentration 90 nM)
Procedure, shortened: as §1

[3] = tested on: LXRa homodimer (NR concentration 270 nM)
Procedure, shortened: as §1

[4] = tested on: LXRb:RXRa (NR concentration 270 nM, RXRa partner concentration 90 nM)
Procedure, shortened: as §1

[5] = tested on: LXRb homodimer (NR concentration 270 nM)
Procedure, shortened: as §1

[6] = tested on: PPARa:RXRa (NR concentration 270 nM, RXRa partner concentration 90 nM)
Procedure, shortened: as §1

[7] = tested on: PPARg:RXRa (NR concentration 180 nM, RXRa partner concentration 90 nM)
Procedure, shortened: as §1

[8] = tested on: PPARg:RXRa 270nM:90nM, anti-RXR (NR concentration 270 nM, RXRa partner concentration 90 nM)
Procedure, shortened: as §1

[9] = tested on: PPARg:RXRa 30nM:10nM, anti-RXR (NR concentration 30 nM, RXRa partner concentration 10 nM)
Procedure, shortened: as §1

[10] = tested on: PPARg:RXRa 90nM:30nM, anti-RXR (NR concentration 90 nM, RXRa partner concentration 30 nM)
Procedure, shortened: as §1

[11] = tested on: PPARg:RXRa DBDmut IVT, anti-RXR (DBD mutation: RXRa K156A/R161A, NR concentration 270 nM, RXRa partner concentration 90 nM)
Procedure, shortened: as §1

[12] = tested on: PPARg:RXRa IVT, anti-PPARg (NR concentration 270 nM, RXRa partner concentration 90 nM)
Procedure, shortened: as §1

[13] = tested on: PPARg DBDmut:RXRa IVT, anti-PPARg (DBD mutation: PPARg1 K132A/R137A, NR concentration 270 nM, RXRa partner concentration 90 nM)
Procedure, shortened: as §1

[14] = tested on: PPARg DBDmut IVT, anti-PPARg (DBD mutation: PPARg1 K132A/R137A, NR concentration 270 nM)
Procedure, shortened: as §1

[15] = tested on: PPARg homodimer (NR concentration 180 nM)
Procedure, shortened: as §1

[16] = tested on: PXR:RXRa (NR concentration 270 nM, RXRa partner concentration 90 nM)
Procedure, shortened: as §1

[17] = tested on: PXR homodimer (NR concentration 270 nM)
Procedure, shortened: as §1

[18] = tested on: RARa:RXR (NR concentration 270 nM, RXRa partner concentration 90 nM)
Procedure, shortened: as §1

[19] = tested on: RARa homodimer (NR concentration 270 nM)
Procedure, shortened: as §1

[20] = tested on: RARb:RXRa (NR concentration 270 nM, RXRa partner concentration 90 nM)
Procedure, shortened: as §1

Question: Which PBM binding z-score [1] does the source give for AATACAGGGTCACCGTAGGCCAGAGTACGCACAG here?
Answer: 7.2

Question: And the PBM binding z-score [2]?
Answer: 6.43

Question: And the PBM binding z-score [3]?
Answer: 1.2

Question: What about the PBM binding z-score [4] of the same sequence?
Answer: 4.96

Question: And the PBM binding z-score [5]?
Answer: 0.78

Question: And the PBM binding z-score [6]?
Answer: 6.14

Question: What about the PBM binding z-score [7] of the same sequence?
Answer: 7.71

Question: And the PBM binding z-score [8]?
Answer: 6.83

Question: And the PBM binding z-score [9]?
Answer: 3.15

Question: And the PBM binding z-score [10]?
Answer: 5.65

Question: And the PBM binding z-score [11]?
Answer: 3.34

Question: And the PBM binding z-score [12]?
Answer: 4.88

Question: And the PBM binding z-score [13]?
Answer: 1.63

Question: What about the PBM binding z-score [14] of the same sequence?
Answer: 0.332

Question: And the PBM binding z-score [15]?
Answer: 2.04

Question: What about the PBM binding z-score [16] of the same sequence?
Answer: 4.97

Question: And the PBM binding z-score [17]?
Answer: 0.366

Question: What about the PBM binding z-score [18] of the same sequence?
Answer: 5.28

Question: And the PBM binding z-score [19]?
Answer: 0.752

Question: And the PBM binding z-score [20]?
Answer: 4.8

Question: For TATACAGGGTCCAAGGCCAGAGTACGAATGTCGA, which PBM binding z-score [1] is on record?
Answer: 0.36

Question: What about the PBM binding z-score [2] of the same sequence?
Answer: 0.228

Question: And the PBM binding z-score [3]?
Answer: 0.0779

Question: What about the PBM binding z-score [4] of the same sequence?
Answer: 0.18

Question: And the PBM binding z-score [5]?
Answer: 1.02

Question: What about the PBM binding z-score [6] of the same sequence?
Answer: 0.314

Question: And the PBM binding z-score [7]?
Answer: 0.93

Question: And the PBM binding z-score [8]?
Answer: 0.625

Question: And the PBM binding z-score [9]?
Answer: 0.686

Question: What about the PBM binding z-score [10] of the same sequence?
Answer: 0.795

Question: What about the PBM binding z-score [11] of the same sequence?
Answer: -0.0833

Question: What about the PBM binding z-score [12] of the same sequence?
Answer: 0.889

Question: What about the PBM binding z-score [13] of the same sequence?
Answer: 1

Question: And the PBM binding z-score [14]?
Answer: 0.775

Question: And the PBM binding z-score [15]?
Answer: 0.44

Question: What about the PBM binding z-score [16] of the same sequence?
Answer: 0.336

Question: What about the PBM binding z-score [17] of the same sequence?
Answer: 0.699

Question: And the PBM binding z-score [18]?
Answer: 0.0317

Question: And the PBM binding z-score [19]?
Answer: 0.427

Question: And the PBM binding z-score [20]?
Answer: 1.2

Question: ACCCGGAGGACAAAGGTCAGAGCTACGCCAGTGA was tested. Which PBM binding z-score [1] did it give?
Answer: 4

Question: What about the PBM binding z-score [2] of the same sequence?
Answer: 4.23

Question: And the PBM binding z-score [3]?
Answer: 1.65

Question: And the PBM binding z-score [4]?
Answer: 3.55

Question: What about the PBM binding z-score [5] of the same sequence?
Answer: 0.448

Question: And the PBM binding z-score [6]?
Answer: 5.01

Question: What about the PBM binding z-score [7] of the same sequence?
Answer: 6.33

Question: And the PBM binding z-score [8]?
Answer: 6.32

Question: And the PBM binding z-score [9]?
Answer: 3.97

Question: What about the PBM binding z-score [10] of the same sequence?
Answer: 5.95

Question: What about the PBM binding z-score [11] of the same sequence?
Answer: 0.224

Question: And the PBM binding z-score [12]?
Answer: 2.99

Question: What about the PBM binding z-score [13] of the same sequence?
Answer: -0.0126

Question: And the PBM binding z-score [14]?
Answer: -0.296

Question: What about the PBM binding z-score [15] of the same sequence?
Answer: 2.98

Question: What about the PBM binding z-score [16] of the same sequence?
Answer: 4.14

Question: What about the PBM binding z-score [17] of the same sequence?
Answer: 0.302

Question: What about the PBM binding z-score [18] of the same sequence?
Answer: 5

Question: What about the PBM binding z-score [19] of the same sequence?
Answer: 0.962

Question: What about the PBM binding z-score [20] of the same sequence?
Answer: 4.51

Question: For CCTACTGGGCCATTCAGAGGTCATTGAGCATATG, which PBM binding z-score [1] is on record?
Answer: 2.93

Question: What about the PBM binding z-score [2] of the same sequence?
Answer: 4.74

Question: What about the PBM binding z-score [3] of the same sequence?
Answer: 6.54

Question: What about the PBM binding z-score [4] of the same sequence?
Answer: 3.65

Question: What about the PBM binding z-score [5] of the same sequence?
Answer: 0.261

Question: What about the PBM binding z-score [6] of the same sequence?
Answer: 4.02

Question: And the PBM binding z-score [7]?
Answer: 2.49

Question: And the PBM binding z-score [8]?
Answer: 3.28

Question: What about the PBM binding z-score [9] of the same sequence?
Answer: 1.01

Question: And the PBM binding z-score [10]?
Answer: 2.38

Question: What about the PBM binding z-score [11] of the same sequence?
Answer: 4

Question: What about the PBM binding z-score [12] of the same sequence?
Answer: 4.21

Question: What about the PBM binding z-score [13] of the same sequence?
Answer: 0.182

Question: What about the PBM binding z-score [14] of the same sequence?
Answer: -0.178

Question: And the PBM binding z-score [15]?
Answer: 2.75

Question: What about the PBM binding z-score [16] of the same sequence?
Answer: 4.88

Question: And the PBM binding z-score [17]?
Answer: 2.54

Question: And the PBM binding z-score [18]?
Answer: 4.74

Question: What about the PBM binding z-score [19] of the same sequence?
Answer: 0.462

Question: What about the PBM binding z-score [20] of the same sequence?
Answer: 3.14
